Source: PubChem BioAssay
NPC1 promoter act = NPC1 promoter activation; Potency, µM (top dose mostly 9.22 µM), inactives show top-dose activation, actives largely listed as activators; Huh7 NPC1 promoter luciferase reporter, 24 h; 2.4% of 320,000 active; note: % of control where 0% means no effect; nearly all actives have a fitted effect of over 60% in size
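Stably transfected Huh7 (NPC1 promoter→luciferase), 1500 cells/well in Opti-MEM + 10% FBS, 2 h settle, then compound 24 h at 37 °C. Luminescence after 10 min with Amplite reagent.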
SMN2 splice up = enhancers of SMN2 splice variant expression; Potency, µM (titrated, usually from 46.1 µM), for the others: at the top dose activity change, positive = activation, most hits filed as activators; 2.8% of 210,000 active; HEK293 SMN2-luciferase splicing reporter, luminescence, 30-36 h; note: % of control where 0% means no effect; nearly all actives have a fitted effect of over 55% in size
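HEK293 cells carry an SMN2 minigene-luciferase reporter in which exon 7 inclusion puts luciferase in frame. Cells were seeded at 2000 cells/well, attached for 10-12 hours, then exposed to compounds for 30-36 hours at 37C before ONE-Glo luminescence.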
Luc counter = blocks Kinase-Glo luciferase, a counter-screen artifact; Q27757; Kinase-Glo luciferase, ATP luminescence, 8 min; Potency, µM (series often up to 38.3 µM), for the others: top-dose activity change, negative = inhibition, actives largely listed as inhibitors; 0.28% of 200,000 active; note: % is set by controls: 0 for no effect and ±100 for the full control effect; nearly all actives have a fitted effect of over 60% in size
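Compounds were added to a substrate mix at pH 7.2 (50 mM imidazole, 10 uM ATP, within the enzyme's linear range), followed by Kinase-Glo detection reagent; luminescence was measured after 8 minutes at ambient temperature.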
ELG1 genotox = induces genotoxicity in HEK293T cells with luciferase-tagged ELG1 | HEK293T ELG1-luciferase reporter, luminescence, 16 h | Potency, µM (series often up to 46 µM), inactives show at the top dose activity change, positive = activation, usual class: activators | 1.3% of 330,000 active | AID 504466; note: % of control where 0% means no effect; nearly all actives have a fitted effect of over 60% in size
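Genotoxicity was scored as increased ELG1-luciferase reporter signal, measured by ONE-Glo luminescence (30 min, room temperature). Compound or vehicle exposure of the HEK293T reporter cells lasted 16 hr at 37°C.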
FLuc counter = firefly luciferase modulation, counter-screen for miR-21 project; purified FLuc, Km substrates, luminescence inhibition; Potency, µM (series often up to 57.5 µM), inactives show top-dose activity change, negative = inhibition, most hits filed as inhibitors; P08659; 6.9% of 360,000 active;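 note: plate controls were vehicle for no effect and reference inhibitor for full effect; nearly all actives have a fitted effect of over 55% in size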
Target sequence (P08659 whole entry, looked up): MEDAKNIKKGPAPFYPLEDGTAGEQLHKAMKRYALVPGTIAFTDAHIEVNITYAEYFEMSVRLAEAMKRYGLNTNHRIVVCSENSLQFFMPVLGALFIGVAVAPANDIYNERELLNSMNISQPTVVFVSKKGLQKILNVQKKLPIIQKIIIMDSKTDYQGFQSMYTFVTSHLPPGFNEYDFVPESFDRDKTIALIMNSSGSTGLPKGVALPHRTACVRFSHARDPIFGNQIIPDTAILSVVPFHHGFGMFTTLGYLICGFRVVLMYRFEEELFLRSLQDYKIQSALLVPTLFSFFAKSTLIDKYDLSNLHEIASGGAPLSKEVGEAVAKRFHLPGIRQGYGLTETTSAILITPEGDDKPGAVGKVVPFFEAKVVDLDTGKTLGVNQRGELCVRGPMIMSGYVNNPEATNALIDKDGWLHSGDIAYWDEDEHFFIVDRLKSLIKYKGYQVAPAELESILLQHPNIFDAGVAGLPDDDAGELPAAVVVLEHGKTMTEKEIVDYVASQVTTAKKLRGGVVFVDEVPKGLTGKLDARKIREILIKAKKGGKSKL
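Purified P. pyralis luciferase, 10 nM final, with Km-level 10 uM D-luciferin and 10 uM ATP in 50 mM Tris acetate pH 7.5, 10 mM Mg acetate, 0.01% Tween-20, 0.05% BSA; 6-point qHTS titration about 60 µM downward; luminescence read.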
Rab9 promoter act = activates the Rab9 promoter. Huh7 Rab9 promoter-luciferase reporter, luminescence, 24 h. Potency, µM (titrated, usually from 9.22 µM), for the others: at the highest dose activation, negative = inhibition, usual class: activators. 2.8% of 320,000 active. AID 485297; note: % of control where 0% means no effect; nearly all actives have a fitted effect of over 60% in size
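Huh7 cells stably carrying Rab9 promoter–luciferase reporter, plated 1500 cells/well, compound added after 2 h and incubated 24 h at 37 °C; luciferase luminescence then read after 10 min with detection reagent.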
The depositor's hits bear a star; ? = inconclusive; . = not tested or not shown. Rows were chosen to be rich in hits. Some 7.5% of all compounds tested hit in one or more screens of this group. Calls come from the whole dose curve; as a rule, active = well fitted curve in the direction sought with a large enough effect; inconclusive = small, poorly fitted or top-dose-only effect, or another doubt; inactive = no such curve, though single readings can be large; an effect the other way counts as inactive or inconclusive. Potency is the fitted concentration of half-maximal effect.

SMILES	NPC1 promoter act	SMN2 splice up	Luc counter	ELG1 genotox	FLuc counter	Rab9 promoter act
NC(=O)c1nc(-c2ccc(F)c(F)c2)nc2c1[nH]c(=O)n2-c1cccc(Cl)c1	.	5%	.	.	2%	.
O=C(Nc1nnc(-c2ccc(Cl)cc2)o1)c1cccc(N2C(=O)CCC2=O)c1	2%	12%	-1%	1%	12µM*	1%
COc1ccc(CC(=O)NCC(c2cccs2)S(=O)(=O)c2ccc(Cl)cc2)cc1 (stereo not given)	.	.	.	.	-12%	.
CCOc1ccc(N(CC(=O)Nc2cc(C)ccc2C)S(=O)(=O)c2c(C)[nH]c(=O)[nH]c2=O)cc1	-4%	0%	.	2%	5%	0%
COc1ccc(-c2cn3c4c(sc3n2)CCCC4)cc1	1µM*	1.3µM*	-6%	?	0.21µM*	0.5µM*
Cc1ccc(C)c(NC(=O)C(=O)NCCc2csc(-c3ccc(C(F)(F)F)cc3)n2)c1	.	.	.	.	3%	.
CCOc1ccc(C(=O)Nc2cccc(-c3ccc(N4CCOCC4)nn3)c2)cc1OCC	?	.	.	3%	1.2µM*	4µM*
COc1ccc(OCCSc2ncnc3nc[nH]c23)cc1	?	-18%	2%	?	17µM*	?
Cc1ccc(Nc2nc(N)c3ccccc3n2)cc1C	0.5µM*	.	.	?	0.54µM*	0.5µM*
Cc1cc(C(=O)CN2CCC(C)CC2)c(C)n1-c1ccccc1F	-8%	?	1%	?	1.9µM*	-8%
C(=N/Nc1nc(-c2ccccc2)cc(-c2ccccc2)n1)/c1cccnc1	18%	2.5µM*	-8%	1%	2.7µM*	26%
CC1CC(=O)Nc2ccccc2N1S(=O)(=O)c1cccc(Cl)c1 (stereo not given)	0%	-5%	-1%	-1%	1%	1%
CCOC(=O)C(=O)N/N=C/c1ccc(F)cc1	3%	.	.	-8%	13µM*	-3%
COc1ccc(/C=C/C(=O)OCC(=O)Nc2cc(S(=O)(=O)N(C)C)ccc2Cl)cc1	-6%	3%	-1%	3%	12µM*	-1%
Cc1ccccc1NC(=O)CSc1nccn1C	.	-11%	.	.	3%	.
Cc1cc(N/C=C/C(=O)c2cccs2)ccc1F	?	14µM*	-12%	2.9µM*	0.95µM*	4µM*
Cc1nc2ccc(S(=O)(=O)N(CC(=O)Nc3cccc(Cl)c3)Cc3ccccc3)cc2s1	.	.	.	.	-10%	.
CCN(CC)c1ccc(/C=C(/C#N)c2nc3ccccc3[nH]2)c(OC(C)C)c1	21%	-65%	-4%	17%	2.7µM*	?
COc1ccc(N2CCN(C(CNC(=O)C(=O)NCc3ccc(F)cc3)c3cccnc3)CC2)cc1 (stereo not given)	.	.	.	.	-2%	.
COc1ccc(NC(=O)Nc2cccs2)cc1Cl	?	.	.	?	8.5µM*	?
CCc1cccc(NC(=O)CSC2=Nc3ccccc3N=C(c3ccc(F)cc3)C2)c1	.	.	.	.	-9%	.
CCc1ccc2oc(-c3cccc(NC(=O)C(C)(C)Oc4ccc(Br)cc4)c3)nc2c1	.	5µM*	.	.	2.1µM*	.
C/C(=N\NC(=O)c1ccc2c(c1)OCO2)c1ccco1	?	13µM*	?	14%	9.5µM*	0.79µM*
COc1ccc(CN(C)C(=S)Nc2ccc(Cl)cc2)cc1	-5%	-24%	-1%	-3%	-6%	-4%
CC1CCN(C(=O)COC(=O)Cc2ccc(Br)cc2)CC1	-4%	.	.	0%	-1%	4%
CCC(=O)Nc1nc(C)c(-c2csc(Nc3ccc(C(=O)O)cc3)n2)s1	-3%	.	.	0%	17µM*	7%
CCCOc1ccc(C2C(=O)N(C3CCCCCC3)CC(=O)N2Cc2ccc(OC)cc2)cc1OC (stereo not given)	.	.	.	.	-7%	.
CCc1ccc2oc(C(=O)NCC(c3ccc(OC)cc3)N3CCCCC3)c(C)c2c1 (stereo not given)	-6%	-12%	.	7%	0%	-24%
O=C(/C=C/c1cccs1)Nc1nccs1	1.8µM*	13µM*	-14%	18µM*	?	2.2µM*
COc1cccc(NC(=O)c2oc3ccccc3c2NC(=O)C(C)(C)C)c1	1%	-16%	3%	-7%	0%	-3%
